Measured values taken from PubChem BioAssay (EPA / NIEHS).
Where “and” joins values, the source holds several entries; their conditions need not be identical. Equal entries are not always repeated. Records with an inconclusive call do not appear. Some compounds were tested as several samples or in several runs, with calls that do not always agree. Calls of active or inactive are those of the source. Rule for the calls, unless noted: active = hit-call score of the fitted dose curve at least 0.9, where 1 is the maximum; inactive = score below 0.9.

Assays:
[1] = read-out: solute carrier (SLCO1B1), SLCO1B1 (gene 10599); test: LTEA_HepaRG_SLCO1B1: Life Technologies and Expression Analysis (LTEA) Assay for solute carrier (SLCO1B1) using HepaRG (AID 2283530); conditions: mRNA level, 48 h; actives raise or lower the signal
In short: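 Differentiated human HepaRG cells were exposed for 48 h in serum-free induction medium to eight half-log concentrations, top 100 uM, in 0.5% DMSO. SLCO1B1 mRNA was measured by qRT-PCR, normalized to ACTB, GAPDH and POLR2A, and fitted bidirectionally against DMSO.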

[2] = read-out: Transforming Growth Factor (TGFA), TGFA (gene 7039); test: LTEA_HepaRG_TGFA: Life Technologies and Expression Analysis (LTEA) Assay for Transforming Growth Factor (TGFA) using HepaRG (AID 2283532); conditions: mRNA level, 48 h; actives raise or lower the signal
In short: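 Differentiated HepaRG cells exposed 48 hours in serum-free induction medium, 0.5% DMSO vehicle, 8-point half-log series from 100 uM, in duplicate. TGFA mRNA by TaqMan qRT-PCR, normalised to ACTB, GAPDH, POLR2A; bidirectional fit versus DMSO.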

[3] = read-out: Transforming Growth Factor (TGFB1), TGFB1 (gene 7040); test: LTEA_HepaRG_TGFB1: Life Technologies and Expression Analysis (LTEA) Assay for Transforming Growth Factor (TGFB1) Transporter using HepaRG (AID 2283533); conditions: mRNA level, 48 h; actives raise or lower the signal
In short: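 Differentiated HepaRG cells exposed 48 hr in serum-free induction medium to eight half-log concentrations up to 100 uM (0.5% DMSO), duplicate; TGFB1 mRNA by TaqMan qRT-PCR normalised to ACTB, GAPDH, POLR2A; bidirectional fit against DMSO.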

TIMP1, TIMP1 (gene 7076) = test: LTEA_HepaRG_TIMP1: Life Technologies and Expression Analysis (LTEA) Assay for TIMP1 using HepaRG (AID 2283534); conditions: mRNA level, 48 h; actives raise or lower the signal
In short: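 Differentiated HepaRG cells exposed 48 h in serum-free induction medium, duplicates, eight half-log concentrations from 100 uM in 0.5% DMSO. TIMP1 mRNA by qRT-PCR normalized to ACTB, GAPDH, POLR2A; bidirectional fitting against DMSO.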

[4] = read-out: Tumor necrosis factor receptor 1 (TNFRSF1A), TNFRSF1A (gene 7132); test: LTEA_HepaRG_TNFRSF1A: Life Technologies and Expression Analysis (LTEA) Assay for Tumor necrosis factor receptor 1 (TNFRSF1A) using HepaRG (AID 2283535); conditions: mRNA level, 48 h; actives raise or lower the signal
In short: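 Differentiated HepaRG cells in serum-free induction medium, exposed 48 h in duplicate to 8 half-log concentrations up to 100 uM in 0.5% DMSO. TNFRSF1A mRNA by Fluidigm TaqMan qRT-PCR, normalized to ACTB, GAPDH, POLR2A; bidirectional fit.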

[5] = read-out: Thyroid Hormone Responsive (THRSP), THRSP (gene 7069); test: LTEA_HepaRG_THRSP: Life Technologies and Expression Analysis (LTEA) Assay for Thyroid Hormone Responsive (THRSP) using HepaRG (AID 2283536); conditions: mRNA level, 48 h; actives raise or lower the signal
In short: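 Differentiated HepaRG cells treated 48 h in serum-free induction medium with 8 half-log concentrations up to 100 uM (0.5% DMSO), duplicates. THRSP mRNA by TaqMan qRT-PCR normalised to ACTB, GAPDH, POLR2A; bidirectional fit versus DMSO.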

[6] = read-out: Cellular tumor antigen p53 (Homo sapiens) (UniProt P04637); test: LTEA_HepaRG_TP53: Life Technologies and Expression Analysis (LTEA) Assay for Tumor Protein P53 (TP53) using HepaRG (AID 2283537); conditions: mRNA level, 48 h; actives raise or lower the signal
In short: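 Gain or loss of TP53 mRNA signal is scored relative to 0.5% DMSO after 48 h chemical treatment of HepaRG liver cells, tested in duplicate at eight half-log concentrations up to 100 uM.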

[7] = read-out: UDP glucuronosyltransferase (UGT1A1), UGT1A1 (gene 54658); test: LTEA_HepaRG_UGT1A1: Life Technologies and Expression Analysis (LTEA) Assay for UDP glucuronosyltransferase (UGT1A1) using HepaRG (AID 2283538); conditions: mRNA level, 48 h; actives raise or lower the signal
In short: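 Human liver HepaRG cultures receive test chemical for 48 h, up to 100 uM in 0.5% DMSO, with phenobarbital induction controls. UGT1A1 mRNA is measured by qRT-PCR and normalized to ACTB, GAPDH and POLR2A.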

[8] = read-out: UDP glucuronosyltransferase (UGT1A6), UGT1A6 (gene 54578); test: LTEA_HepaRG_UGT1A6: Life Technologies and Expression Analysis (LTEA) Assay for UDP glucuronosyltransferase (UGT1A6) using HepaRG (AID 2283539); conditions: mRNA level, 48 h; actives raise or lower the signal
In short: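 Differentiated HepaRG cells, ~100,000/well, were exposed for 48 h in serum-free induction medium with 0.5% DMSO to 8-point half-log series topping at 100 uM, in duplicate. mRNA measured by Fluidigm TaqMan qRT-PCR, normalized to ACTB, GAPDH and POLR2A.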

[9] = read-out: X-box binding protein 1 (XBP1), XBP1 (gene 7494); test: LTEA_HepaRG_XBP1: Life Technologies and Expression Analysis (LTEA) Assay for X-box binding protein 1 (XBP1) using HepaRG (AID 2283540); conditions: mRNA level, 48 h; actives raise or lower the signal
In short: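 Differentiated human HepaRG cells in serum-free induction medium exposed 48 h in duplicate to eight half-log concentrations up to 100 uM in 0.5% DMSO. XBP1 mRNA measured by Fluidigm TaqMan qRT-PCR, normalized to ACTB, GAPDH, POLR2A; bidirectional fitting against DMSO.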

[10] = LTEA_HepaRG_LDH_cytotoxicity: Cytotoxicity Assessment in the Life Technologies and Expression Analysis (LTEA) Assay (AID 2283563; active = hit-call score of the fitted dose curve at least 0.9, where 1 is the maximum;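 for AC50: LDH activity released into spent culture medium as a marker of cell death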)
In short: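 Differentiated HepaRG cells in serum-free induction medium, exposed 48 h in duplicate to 8 half-log concentrations up to 100 uM in 0.5% DMSO. Cytotoxicity from LDH measured in spent medium, fit relative to DMSO.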

[11] = TOX21_p53_BLA_p2_viability: Viability Assessment in the Tox21 HCT-116 p53 Agonism Beta-lactamase Assay, Phase 2 (AID 2283591; active = hit-call score of the fitted dose curve at least 0.9, where 1 is the maximum;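 note: compound exposure lasted 16 h at 37 °C; actives lower the ATP signal meaning cytotoxicity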)
In short: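 HCT116 p53-bla cells, 4000/well, dosed after 5 h plating (217-fold dilution of DMSO stocks) and incubated 16 h at 37C. Viability taken as cellular ATP by CellTiter-Glo luminescence after 30 min RT; signal loss marks cytotoxicity.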

[12] = target: Cellular tumor antigen p53 (Homo sapiens) (UniProt P04637); test: TOX21_p53_BLA_p2_ratio: Tox21 HCT-116 p53 Agonism Beta-lactamase Assay, Ratio, Phase 2 (AID 2283592; active = hit-call score of the fitted dose curve at least 0.9, where 1 is the maximum)
Chain of Cellular tumor antigen p53 (Homo sapiens) (P04637 whole entry, looked up): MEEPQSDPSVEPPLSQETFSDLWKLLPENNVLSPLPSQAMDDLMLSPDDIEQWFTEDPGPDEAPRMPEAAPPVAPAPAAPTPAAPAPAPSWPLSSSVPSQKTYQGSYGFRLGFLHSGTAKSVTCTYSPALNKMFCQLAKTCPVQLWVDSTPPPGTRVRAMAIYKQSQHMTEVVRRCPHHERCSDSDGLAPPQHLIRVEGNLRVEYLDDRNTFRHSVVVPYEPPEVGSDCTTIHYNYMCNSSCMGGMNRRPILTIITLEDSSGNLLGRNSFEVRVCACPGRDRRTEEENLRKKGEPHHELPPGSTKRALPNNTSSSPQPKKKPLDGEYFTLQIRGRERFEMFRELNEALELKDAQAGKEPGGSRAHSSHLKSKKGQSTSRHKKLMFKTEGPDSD
In short: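 HCT-116 cells with p53-responsive beta-lactamase reporter, 4000 cells/well, preincubated 5 h, then compound in DMSO (217-fold dilution) for 16 h at 37C. CCF4-AM substrate 2 h at room temperature; 460/530 nm emission ratio fitted upward versus DMSO.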

[13] = TOX21_p53_BLA_p3_viability: Viability Assessment in the Tox21 HCT-116 p53 Agonism Beta-lactamase Assay, Phase 3 (AID 2283593; active = hit-call score of the fitted dose curve at least 0.9, where 1 is the maximum;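 note: cells exposed to compound for 16 h before reading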)
In short: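 HCT116 cells, 4000/well, dosed 5 h after plating by pin transfer (217-fold dilution from DMSO stock) and incubated 16 h at 37C, 5% CO2. Viability read as ATP luminescence with CellTiter-Glo after 30 min at room temperature.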

[14] = target: Cellular tumor antigen p53 (Homo sapiens) (UniProt P04637); test: TOX21_p53_BLA_p3_ratio: Tox21 HCT-116 p53 Agonism Beta-lactamase Assay, Ratio, Phase 3 (AID 2283596; active = hit-call score of the fitted dose curve at least 0.9, where 1 is the maximum)
In short: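 HCT116 p53-bla cells (4000/well) given compound in DMSO (217-fold dilution) after 5 h, incubated 16 h at 37C. CCF4-AM substrate 2 h at room temperature; 460/530 nm emission ratio, gain fitted against DMSO.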

[15] = TOX21_p53_BLA_p4_viability: Viability Assessment in the Tox21 HCT-116 p53 Agonism Beta-lactamase Assay, Phase 4 (AID 2283597; active = hit-call score of the fitted dose curve at least 0.9, where 1 is the maximum;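 note: hits lower the luminescence signal meaning cytotoxicity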)
In short: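 HCT-116 p53-bla cells, 4000/well, dosed after 5 h attachment and incubated 16 h at 37 °C, 5% CO2. Viability from CellTiter-Glo ATP luminescence after 30 min at room temperature, taken after the beta-lactamase read; loss of signal indicates cytotoxicity.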

[16] = TOX21_p53_BLA_p5_viability: Viability Assessment in the Tox21 HCT-116 p53 Agonism Beta-lactamase Assay, Phase 5 (AID 2283600; active = hit-call score of the fitted dose curve at least 0.9, where 1 is the maximum)
In short: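 HCT-116 p53 beta-lactamase reporter cells, 4000/well, were exposed to compound (pin transfer, 217-fold dilution) for 16 hours at 37C. Cellular ATP was read by CellTiter-Glo luminescence after 30 min at room temperature.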

[17] = target: Cellular tumor antigen p53 (Homo sapiens) (UniProt P04637); test: TOX21_p53_BLA_p4_ratio: Tox21 HCT-116 p53 Agonism Beta-lactamase Assay, Ratio, Phase 4 (AID 2283601; active = hit-call score of the fitted dose curve at least 0.9, where 1 is the maximum)
In short: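 HCT-116 p53 beta-lactamase reporter cells (4000/well) preincubated 5 h, then compound (217-fold dilution of DMSO stock) for 16 h at 37C. CCF4-AM substrate added 2 h at room temperature; 460/530 nm emission ratio fitted upward versus DMSO.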

[18] = ATG_XTT_Cytotoxicity: Cytotoxicity Assessment in the Attagene TRANS-FACTORIAL HepG2 Assay (AID 2283584; active = hit-call score of the fitted dose curve at least 0.9, where 1 is the maximum)
In short: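 HepG2 cells transiently transfected with GAL4-UAS multiple reporter units, dosed 24 h; cytotoxicity read by XTT as loss of signal versus DMSO baseline.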

Measured: AC50

O=[N+]([O-])c1c(Cl)c(Cl)c(Cl)c(Cl)c1Cl
active: [7] 17.2 µM
not listed: [18]
inactive: all other assays above

CCC(C)(C)C(=O)OC1=C(c2ccc(Cl)cc2Cl)C(=O)OC12CCCCC2
active: [13] 74.9 µM | [14] 2.5 µM
not listed: [16] | [18]
inactive: all other assays above

COC(=O)c1ccccc1S(=O)(=O)NC(=O)N(C)c1nc(C)nc(OC)n1
inactive: [11] | [15] | [16] | [17]

CNC(=O)CSP(=S)(OC)OC
inactive: [1] | [2] | [3] | TIMP1, TIMP1 (gene 7076) | [4] | [5] | [7] | [8] | [9] | [10]

O=C(Nc1ccccc1)Nc1cnns1
active: [1] 74.2 µM | [5] 73.5 µM | [7] 87.2 µM | [8] 77.9 µM | [9] 50 µM | [10] 77.2 µM | [12] 64.1 µM | [17] 52.9 µM
not listed: [16] | [18]
inactive: all other assays above

COC(=O)c1ccccc1CS(=O)(=O)NC(=O)Nc1nc(OC)cc(OC)n1
inactive: [11] | [12] | [13] | [16] | [17]

CNC(=O)/C=C(\C)OP(=O)(OC)OC
inactive: [1] | [2] | [3] | TIMP1, TIMP1 (gene 7076) | [4] | [5] | [7] | [8] | [9] | [10]

CNC(=O)Oc1cccc(N=CN(C)C)c1
not listed: [10] | [11] | [12] | [13] | [14] | [16] | [18]
inactive: all other assays above

O=[N+]([O-])/N=C1\NCCN1Cc1ccc(Cl)nc1
inactive: [2] | [3] | TIMP1, TIMP1 (gene 7076) | [7] | [8] | [10]
active: [1] 50 µM | [4] 28.1 µM | [5] 50 µM | [9] 25.5 µM

Clc1ccccc1-c1nnc(-c2ccccc2Cl)nn1
active: [5] 50 µM | [7] 10.7 µM
inactive: [1] | [2] | [3] | TIMP1, TIMP1 (gene 7076) | [4] | [8] | [9] | [10]

CC[C@H](C)[C@H]1O[C@]2(C=C[C@@H]1C)C[C@@H]1C[C@@H](C/C=C(\C)[C@@H](O[C@H]3C[C@H](OC)[C@@H](O[C@H]4C[C@H](OC)[C@@H](O)[C@H](C)O4)[C@H](C)O3)[C@@H](C)/C=C/C=C3\CO[C@@H]4[C@H](O)C(C)=C[C@@H](C(=O)O1)[C@]34O)O2 (tested in a mixture with another compound)
active: [1] 15.2 µM | [2] 13.9 µM | [3] 55.3 µM | TIMP1, TIMP1 (gene 7076) 11.7 µM | [4] 51.4 µM | [6] 6.99 µM | [8] 18.6 µM | [10] 22.1 µM | [11] 9.13 µM and 43.5 µM | [12] 17.6 µM | [13] 15.9 µM | [14] 28.7 µM | [15] 6.67 µM and 35.5 µM | [16] 7.91 µM and 42.1 µM
inactive: [5] | [9] | [12] | [13] | [17]

O=C1c2ccccc2C(=O)N1SC(Cl)(Cl)Cl
active: [12] 7.1 µM and 14.8 µM | [14] 6.49 µM and 23.1 µM | [17] 13.5 µM and 22.1 µM
not listed: [16] | [18]
inactive: all other assays above

CCc1ccc(C(=O)NN(C(=O)c2cc(C)cc(C)c2)C(C)(C)C)cc1
active: [5] 21.5 µM | [7] 12.3 µM | [10] 81.9 µM
not listed: [13] | [16] | [18]
inactive: all other assays above

O=C(NC(=O)c1c(F)cccc1F)Nc1ccc(OC(F)(F)C(F)OC(F)(F)F)c(Cl)c1 (stereo unspecified)
active: [5] 6.25 µM
inactive: [1] | [2] | [3] | TIMP1, TIMP1 (gene 7076) | [4] | [7] | [8] | [9] | [10]

CCS(=O)(=O)c1cccnc1S(=O)(=O)NC(=O)Nc1nc(OC)cc(OC)n1
inactive: [18]

CCCN(CCC)c1c([N+](=O)[O-])cc(C(F)(F)F)cc1[N+](=O)[O-]
inactive: [1] | [2] | [3] | TIMP1, TIMP1 (gene 7076) | [4] | [5] | [8] | [9] | [10]
active: [7] 29.2 µM
